We go through 41 compounds from PubChem BioAssay AID1645883 (National Center for Advancing Translational Sciences (NCATS), 2021).

The campaign covered roughly 16,000 compounds. About 160 (1%) were called active. About 8% were inconclusive and are not listed. The entries come from a sample that favours actives as a whole. Unmarked numbers belong to inactive results. Calls come from the whole dose curve; as a rule, active = well fitted activation curve with a large enough effect; inconclusive = small, poorly fitted or top-dose-only effect; inactive = no such curve, though single readings can be large or run the other way.
% is set by controls: 0 for no effect and ±100 for the full control effect; potency is the fitted concentration of half-maximal effect.

This assay deals with Rap guanine nucleotide exchange factor 3 (Homo sapiens) (UniProt O95398). The experiment in a line: Validation qHTS for agonist of cAMP-regulated guanine nucleotide exchange factor 3 (EPAC1). Note: nearly all actives have a fitted effect of over 70% in size. Conditions: EPAC1 Rap1b BODIPY-GDP exchange, fluorescence; max response: active compounds read high, percent of cAMP control response. From the text: Assay Provider (PI): Xiaodong Cheng Ph.D.
Sequence of Rap guanine nucleotide exchange factor 3 (Homo sapiens) (O95398 whole entry, looked up): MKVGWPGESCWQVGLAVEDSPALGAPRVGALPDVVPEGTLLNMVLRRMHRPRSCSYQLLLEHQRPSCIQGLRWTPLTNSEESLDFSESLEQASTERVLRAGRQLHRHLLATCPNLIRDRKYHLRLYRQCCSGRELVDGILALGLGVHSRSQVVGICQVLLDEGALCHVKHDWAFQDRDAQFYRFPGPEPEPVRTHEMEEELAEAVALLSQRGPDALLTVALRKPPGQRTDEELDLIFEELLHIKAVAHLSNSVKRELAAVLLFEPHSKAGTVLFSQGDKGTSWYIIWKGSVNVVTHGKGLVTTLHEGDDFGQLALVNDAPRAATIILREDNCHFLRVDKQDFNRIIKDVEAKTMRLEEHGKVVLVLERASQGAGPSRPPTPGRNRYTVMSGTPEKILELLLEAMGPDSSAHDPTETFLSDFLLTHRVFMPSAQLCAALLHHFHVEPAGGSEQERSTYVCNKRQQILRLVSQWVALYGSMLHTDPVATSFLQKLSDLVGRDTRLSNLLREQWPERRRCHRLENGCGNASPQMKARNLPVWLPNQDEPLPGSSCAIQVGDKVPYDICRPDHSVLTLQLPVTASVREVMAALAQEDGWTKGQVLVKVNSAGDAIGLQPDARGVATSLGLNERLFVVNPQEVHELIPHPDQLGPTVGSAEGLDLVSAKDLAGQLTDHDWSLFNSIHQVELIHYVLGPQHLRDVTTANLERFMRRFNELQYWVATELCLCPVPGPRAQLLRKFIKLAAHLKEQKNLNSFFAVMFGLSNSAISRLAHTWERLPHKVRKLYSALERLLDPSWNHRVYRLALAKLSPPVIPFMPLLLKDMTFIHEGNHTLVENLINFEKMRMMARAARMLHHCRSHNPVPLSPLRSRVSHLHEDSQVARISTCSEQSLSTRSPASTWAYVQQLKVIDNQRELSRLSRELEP
The University of Texas Medical Branch, […], TX
In multi-cellular eukaryotic organisms, the effects of cAMP are transduced by two ubiquitously-expressed intracellular cAMP receptors, the classic protein kinase A/cAMP-dependent protein kinase (PKA/cAPK) and the more recently discovered exchange protein directly activated by cAMP/cAMP-regulated guanine nucleotide exchange factor (EPAC/cAMP-GEF). Both PKA and EPAC are ubiquitously expressed in all tissues, and an increase in intracellular cAMP levels will lead to the activation of both PKA and EPAC. Therefore, careful dissections of the individual role and relative contribution of EPAC and PKA within the overall cAMP signaling in various model systems are critical for further elucidating the mechanism of cAMP signaling. To date no EPAC-specific antagonists and agonist, as well as isoform-specific agonists have been reported, and developing EPAC-specific pharmacological probes to determine the physiological functions that EPAC play in the overall cAMP-mediated signaling remains a major challenge within the research field. Furthermore, identified regulators of EPAC may lead to new mechanism-based therapeutic strategies specifically targeting the EPAC / cAMP-signaling components as EPAC has been implicated to play important roles in major human pathological conditions such as diabetes, heart disease, and cancer.
This qHTS will be used to screen the Molecular Libraries Small Molecule Repository (MLSMR) as a concentration-titration series using the NCGC unique quantitative screening (qHTS) platform to find activators for EPAC1. In addition, this assay will also be used as a counterscreen for the EPAC2 qHTS. This fluorescent based assay is developed and validated for EPAC1 that measures exchange using EPAC effector Rap1 complex with BODIPY-GDP, a GDP analog with a tethered fluorophores. Activators are identified by monitoring the change in fluorescence signal as the exchanged free BODIPY-GDP has a reduced fluorescence compared to Rap1-bound BODIPY-GDP. Increase in signal (activation) is the desired outcome for the EPAC1 agonist while no activity in this assay is desired for the EPAC2 agonist counterscreen.
[1] de Rooij, J., Zwartkruis, F. J., Verheijen, M. H., Cool, R. H., Nijman, S. M., Wittinghofer, A., and Bos, J.L. (1998) Nature 396, 474-477.
Briefly, three uL of reagents (100 nM EPAC1, 250 nM RAP1B-BODIPY-GDP, 50 uM GDP) were dispensed into a 1536-well Greiner black solid-bottom medium binding assay plate. Controls and test compounds (23 nL) were transferred to the plate via a Kalypsys pin tool equipped with a 1536-pin array. The plates were centrifuged at 1,000 rpm for 15 seconds followed by 5 minute incubation at room temperature. The assay plates were read at 5 minute intervals for 30 minutes in the ViewLux plate reader using 480nm excitation and 540nm emission filters. The results were normalized to the agonist positive control of 6.5 mM cAMP.
On to `Cc1ccc(C(=O)Nc2cccc(-c3nc(CNC(=O)c4ccccc4-n4cccn4)c(C)o3)c2)s1`, for which the max response is -3.18%.
Regarding `COc1ccccc1-c1cc(NCc2cccs2)ncn1`, the max response is -0.282%.
Turning to `O=C(c1ccco1)N1CCC[C@@]2(CCN(Cc3nccs3)C2)C1`, the max response was -63.4%.
Turning to `CC(=O)Oc1c2c(c3c(c1CC=C(C)C)O[C@@]14C(=CC5CC1C(C)(C)OC4(C/C=C(\C)C(=O)O)C5=O)C3=O)OC(C)(CCC=C(C)C)C=C2` (stereo partly specified), the max response is -112%.
Regarding `CC(=O)Nc1cc(C(=O)N2CCc3c(Cl)cccc3C2)cc2ncn(CCc3ccccn3)c12`, the max response was 1.17%.
Take `COc1ccc(C(=O)N2CCC3(CC2)CCN(c2ccccn2)CC3)cc1`: the max response is -52.8%.
Regarding `O=C(c1cc(C(F)(F)F)cc(C(F)(F)F)c1)N1CCC2(CC1)CN(c1ccncc1)C2`, the max response was 12.3%.
For the compound `C=C1C(=CC=C2CCC[C@@]3(C)[C@@H]2CC[C@H]3[C@H](C)CCCC(C)C)C[C@@H](O)C[C@@H]1O`, the max response was -125%.
On the same count and under the same terms, the same measure for `COc1ccccc1-c1nc(N2CCN(C)CC2)c2ccccc2n1`: -31.8%; for `CC(=O)c1ccc(F)c(-c2cc(C)cc3c2OC(CNC(=O)Cc2c[nH]c4ccccc24)C3)c1` (stereo unspecified): 24.4%.
As for `CCCCCCCCCCCC(=O)O[C@H](CC(=O)O)C[N+](C)(C)C`, the max response is -21.3%.
For `O=c1cnc2cnc(Nc3ccccc3)nc2n1Cc1ccc(F)cc1`, the max response was -19.3%.
`CCCc1nc2c(C)cc(-c3nc4ccccc4n3C)cc2n1Cc1ccc(-c2ccccc2C(=O)O)cc1`: the max response is -43.1%.
Turning to `Nc1ccc2c3c(cccc13)C(=O)NC2=O`, the Potency was 7.08 µM (active).
Take `CCOC(=O)Cc1cccc(-c2cc(CCCCCCc3ccc(O[C@H]4O[C@H](COC(C)=O)[C@@H](OC(C)=O)[C@H](OC(C)=O)[C@@H]4OC(C)=O)c(-c4cccc(CC(=O)OCC)c4)c3)ccc2O[C@H]2O[C@H](COC(C)=O)[C@@H](OC(C)=O)[C@H](OC(C)=O)[C@@H]2OC(C)=O)c1`: the max response is -9.09%.
As to `c1ccc2c(Nc3ccncc3)nc(-c3ccoc3)nc2c1`, the max response is -4.89%.
`NCCCNCCCCN(CCCN)/[N+]([O-])=N/O`: the max response is -13.7%.
As for `CNc1nc(-c2ccccc2OC)nc2ccccc12`, the max response was 24.4%.
`O=P(O)(O)OC[C@H](O)CO`: the max response was -11.2%.
On to `COc1cccc(Cn2c(=O)cnc3cncnc32)c1`, for which the max response is -1.3%.
Same read-out and setting: the same measure for `COc1ccccc1CNc1cc(-c2ccccc2CN(C)C)ncn1`: -35.4%.
Consider `O=C(O)CCC(=O)O`, for which the max response was -16.2%.
For the compound `N#Cc1ccc[n+](CC(=O)c2ccc(F)cc2)c1`, the max response is 3.1%.
The same measure, in the same setting: the same measure for `CC(=O)OC[C@H]1O[C@@H](O[C@H]2[C@H](O)[C@@H](OC(=O)c3ccccc3C(=O)O)[C@H](O)O[C@@H]2COC(C)=O)[C@H](O)[C@@H](OC(=O)c2ccccc2C(=O)O)[C@@H]1O`: -29.6%; for `CCN(Cc1ccncc1)C(=O)[C@@H](CO)c1ccccc1`: 7.04%; for `O=C(c1ccco1)N1CCC[C@@]2(CCN(c3ccccc3)C2)C1`: -31.3%.
Consider `O=C(c1csnn1)N1CCC2(CCN(Cc3nccs3)CC2)CC1`, for which the max response is -44.7%.
As for `c1ccc2c(Nc3ccncc3)nc(-c3ccc4c(c3)OCO4)nc2c1`, the max response was 10.9%.
For the compound `COc1cc2[nH]c(C)c(CCN3CCN(c4ccccc4)CC3)c2cc1OC`, the max response was 5.71%.
Take `Cc1cc2nc3c(=O)[nH]c(=O)nc-3n(C[C@H](O)[C@H](O)[C@H](O)CO)c2cc1C`: the Potency is 100 µM (active).
On to `O=C(c1cnccn1)N1CCC2(CCN(Cc3cc(C(F)(F)F)cc(C(F)(F)F)c3)CC2)CC1`, for which the max response was -66.3%.
On the same count and under the same terms, the same measure for `C=C1CC[C@H](O)CC1=C/C=C1\CCC[C@]2(C)[C@@H]([C@H](C)/C=C/[C@H](C)C(C)C)CC[C@@H]12`: -127%; for `COc1ccc(CCNc2ncnc3sc(C(=O)N4CCCC4)c(C)c23)cc1OC`: -3.63%; for `O=S1(=O)CCOC[C@H](Cc2ccccc2)N1Cc1ccccc1Br`: 21.5%.
Turning to `CS(=O)(=O)N1CCC2(CC1)CN(Cc1ccccc1)C2`, the max response was -14.5%.
As to `C=C1C(=CC=C2CCC[C@]3(C)[C@@H]([C@H](C)C=C[C@H](C)C(C)C)CC[C@@H]23)C[C@@H](O)C[C@@H]1O`, the max response is -167%.
`CC(C)C(=O)NC(C)c1nnc2n1CCN(Cc1cccc3ncccc13)CC2` (stereo unspecified): the max response is -0.781%.
Same read-out and setting: then `CC(=O)Nc1ccccc1-c1nc(CNC(=O)c2ccc(Cl)cc2)c(C)o1`, with -0.968%.
In the case of `CC(O)(COc1ccccc1)c1ccc2c(c1)CN(Cc1cn[nH]c1-c1ccc(F)cc1)CCO2` (stereo unspecified), the max response was 6.27%.
On to `Cc1csc(-c2nc3ccccc3n2C)n1`, for which the max response was 8.44%.
As to `COc1ccc(-c2nc3cnc(OC)nc3n(Cc3ccc(F)cc3)c2=O)cc1`, the max response is -45.5%.
